ST2 inh = inhibitors of human ST2 (IL1RL1) binding to IL-33; Q01638; AlphaLISA ST2-Fc/biotin-IL-33 interaction, 1 h; inhibition, % for hits at 17 µM; actives 2.3% (n = 78,000); AID 1259354; in the data active = inhibition above about 30%
Target sequence (Q01638 whole entry, looked up): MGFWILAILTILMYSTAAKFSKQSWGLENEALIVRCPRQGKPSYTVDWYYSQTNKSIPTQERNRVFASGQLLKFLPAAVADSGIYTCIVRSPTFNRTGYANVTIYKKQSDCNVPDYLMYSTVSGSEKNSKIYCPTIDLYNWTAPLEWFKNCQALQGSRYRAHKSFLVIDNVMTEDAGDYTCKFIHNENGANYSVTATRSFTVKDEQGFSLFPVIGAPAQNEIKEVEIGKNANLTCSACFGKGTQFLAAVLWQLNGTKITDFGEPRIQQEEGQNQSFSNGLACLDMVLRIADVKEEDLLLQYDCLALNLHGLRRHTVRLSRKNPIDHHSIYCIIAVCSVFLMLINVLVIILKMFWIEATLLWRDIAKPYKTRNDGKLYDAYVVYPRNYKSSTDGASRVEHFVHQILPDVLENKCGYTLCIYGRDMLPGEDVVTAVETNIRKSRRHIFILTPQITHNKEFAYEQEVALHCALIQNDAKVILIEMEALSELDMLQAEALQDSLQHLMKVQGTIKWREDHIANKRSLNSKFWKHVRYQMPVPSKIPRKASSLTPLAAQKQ
Active calls of the source: *; ! = not confirmed by another sample. The entries come from a sample that favours hits as a whole.

`O=C(O)c1ccc(CN2C[C@H](O)C[C@H]2c2nc(-c3ccccc3)no2)cc1` gave ST2 inh inactive.
Screening O=C1C2=C(Nc3[nH]n(-c4ccccc4)c(=O)c3C2c2ccc([N+](=O)[O-])cc2)c2ccccc21 (stereo not given) returned ST2 inh 47%*.
Cc1ccc(-c2nnc3s/c(=C\c4ccc(C)o4)c(=O)n23)cc1 was read as ST2 inh inactive.
Screening COc1cccc(NC(=O)c2oc3ccccc3c2NC(=O)COc2ccc(F)cc2)c1 returned ST2 inh inactive.
For COc1ccc(OC)c(NC(=O)CN(c2ccccc2C)S(=O)(=O)c2ccc(C)cc2)c1 the results were ST2 inh inactive.
CCN1CCc2c(sc(NC(=O)c3ccc(C)c(C)c3)c2C(=O)OC)C1 was read as ST2 inh inactive.
Screening Cc1ccc(C2Nc3c(ccc(C(=O)O)c3C)C3C=CCC32)cc1 (stereo not given) returned ST2 inh inactive.
Screening O=C(O)C1CN(c2ncccn2)CCN1C(=O)CCc1cccnc1 (stereo not given) returned ST2 inh inactive.
Cc1cc(Br)ccc1OCCCCN1CCCC1 was read as ST2 inh inactive.
For CC(=O)c1ccc(Oc2ccc(N)cc2)cc1 the results were ST2 inh inactive.
Screening Cc1ccc(N=Cc2c(Nc3ccccc3)nc3c(C)cccn3c2=O)cc1 returned ST2 inh inactive.
`O=C(Nc1ccc(I)cc1)[C@H]1[C@H](C(=O)O)[C@H]2C=C[C@@H]1C2` gave ST2 inh inactive.
Cc1ncc(CN2CCCC2C(=O)Nc2ccc(-c3nc4ccccc4o3)cc2)[nH]1 (stereo not given) was read as ST2 inh inactive.
For COc1nc(C)ccc1C(=O)c1ccccc1 the results were ST2 inh inactive.
`COc1ccc(CNc2oc(COc3ccc(OC)cc3)nc2C#N)cc1` gave ST2 inh inactive.
CC(NS(=O)(=O)c1ccc2c(c1)CCN2C(=O)C1CC1)c1ccccc1 (stereo not given) was read as ST2 inh inactive.
`Cc1cc(NC(=O)c2cc(-c3ccc4c(c3)OCO4)on2)no1` gave ST2 inh inactive.
CCOc1ccc(N(CC(=O)NCc2ccccn2)S(=O)(=O)c2ccc(Cl)cc2)cc1 was read as ST2 inh inactive.
`COc1ccc(O)c(C2=Nc3ccccc3N=C(c3ccc(F)cc3)C2)c1` gave ST2 inh 32%*.
Screening O=C(O)c1cc(-c2ccccc2F)nc2ccc3ccccc3c12 returned ST2 inh inactive.
Cc1nc2c(C(=O)NCc3ccc(F)cc3)cnn2c(C)c1Cc1ccc(F)cc1 was read as ST2 inh inactive.
For CC(C(=O)O)n1c(Cc2ccccc2)n[nH]c1=O (stereo not given) the results were ST2 inh inactive.
`Cc1ccc(N=Cc2cc(C)cc([N+](=O)[O-])c2O)c(Cl)c1` gave ST2 inh 30%*.
Screening O=C1CC(c2cccs2)CC2=C1C(c1cccc([N+](=O)[O-])c1)Nc1ccccc1N2 (stereo not given) returned ST2 inh inactive.
Screening COCCNC(=O)c1cc(=O)[nH]c2ccc(S(=O)(=O)N3CCCC3)cc12 returned ST2 inh inactive.
`O=C(c1cccc(Br)c1)n1nnc2ccccc21` gave ST2 inh inactive.
Screening COC(=O)c1sccc1NC(=O)c1cc(-c2ccc(Cl)cc2)nc2ccccc12 returned ST2 inh inactive.
`CCN(CC)CCN(C)Cc1cc(I)c(O)c(OC)c1` gave ST2 inh 94%*.
Screening O=[N+]([O-])c1ccc(N2CCCC2)cc1NCC1CCCO1 (stereo not given) returned ST2 inh 30%*.
Screening Cc1ccc(NCC(O)Cn2c(C)c(C)c3ccccc32)cc1 (stereo not given) returned ST2 inh 36%*!.
`COc1ccc(S(=O)(=O)N=C2C=C(Nc3ccc(C)cc3)C(=O)c3ccccc32)cc1` gave ST2 inh 92%*.
Screening NCCCNc1ccc(Cl)cc1[N+](=O)[O-] returned ST2 inh inactive.
Screening CCOC(=O)c1c(C)oc2ccc(OCC(=O)c3ccccc3)cc12 returned ST2 inh inactive.
`Cc1ccc(NS(=O)(=O)c2ccc3[nH]c(=O)c(=O)[nH]c3c2)c(Cl)c1` gave ST2 inh 37%*.
`COc1ccccc1NS(=O)(=O)c1ccc(NC(C)=O)cc1` gave ST2 inh inactive.
For Cc1sc2ncnc(SCC(=O)NC(Cc3ccccc3)C(=O)O)c2c1C (stereo not given) the results were ST2 inh inactive.
Cc1ccc(S(=O)(=O)N(CC(=O)N2CCOCC2)Cc2ccc(Cl)cc2Cl)cc1 was read as ST2 inh inactive.
For Cc1cc(OCC(=O)Nc2ccc(F)cc2F)cc(C)c1Br the results were ST2 inh inactive.
`COc1ccc(S(=O)(=O)N2CCN(S(=O)(=O)c3ccc(C)cc3)CC2)cc1` gave ST2 inh inactive.
For Cc1oc(N=Cc2cn(Cc3ccccc3)c3ccccc23)c(C#N)c1C the results were ST2 inh 46%*.
`CC1(C)CC(NC(=O)C(F)(F)F)CC(C)(C)N1O` gave ST2 inh inactive.
Cc1cc(OC(C)C)nc(-c2ccccc2O)n1 was read as ST2 inh inactive.
